# PubChem BioAssay (NCATS)
# Inconclusive results are not listed. Entries that show only a call come without a potency. Active and inactive are the calls of the source. Unless noted, calls come from the whole dose curve; as a rule, active = well fitted curve in the direction sought with a large enough effect; inconclusive = small, poorly fitted or top-dose-only effect, or another doubt; inactive = no such curve, though single readings can be large; an effect the other way counts as inactive or inconclusive.
# Legend:
# [1] = biological target: Glutathione peroxidase 1 (Homo sapiens) (UniProt P07203); test: Primary qHTS Assay for Inhibitors of Recombinant Selenoprotein Glutathione Peroxidase 1 (GPX1) (AID 1845191); note: nearly all actives have a fitted effect of over 65% in size
# Chain of Glutathione peroxidase 1 (Homo sapiens) (P07203 whole entry, looked up): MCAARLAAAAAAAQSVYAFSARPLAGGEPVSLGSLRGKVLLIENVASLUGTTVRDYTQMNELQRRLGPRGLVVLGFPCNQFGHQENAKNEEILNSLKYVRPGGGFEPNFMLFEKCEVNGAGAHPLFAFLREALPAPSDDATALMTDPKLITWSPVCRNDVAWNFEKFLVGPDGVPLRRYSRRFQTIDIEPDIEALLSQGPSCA
# Summary of the method: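 GR-coupled readout: NADPH consumption tracked by fluorescence, ex 340/em 450 nm, at t=0 and after 15 min at RT. Final mix 10 nM GPX1, 1 mM GSH, 0.5 mM CHP, 0.5 mM NADPH, 100 nM GR, 0.01% BSA, following 30 min enzyme–compound preincubation.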
# [2] = biological target: Luciferin 4-monooxygenase (Photinus pyralis) (UniProt P08659); test: Primary firefly luciferase (FLuc) qHTS assay for identification of artifact compounds. (AID 1845220); conditions: outcome: dose series up to 54.1 µM; note: nearly all actives have a fitted effect of over 60% in size
# Summary of the method: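 D-luciferin and ATP (10 uM each, final) in Tris acetate buffer pH 7.6 were incubated with compounds for 15 min at room temperature. The reaction was started with 10 nM Photinus pyralis luciferase and luminescence read after 5 min. Percent inhibition was fitted to a 4-parameter Hill equation.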
# [3] = system: Nanoluciferase (engineered Oplophorus gracilirostris luciferase); test: Primary Nanoluciferase (NLuc) qHTS assay for identification of artifact compounds. (AID 1845222)
# Summary of the method: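 Diluted conditioned medium from NLuc-expressing S16 cells treated with compounds for 15 min at room temperature, then Nano-Glo substrate added; luminescence read after 5 min. Percent inhibition versus no-enzyme and DMSO controls fitted to 4-parameter Hill equation.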
# [4] = Primary redox qHTS assay for identification of artifact compounds. (AID 1845223)
# Summary of the method: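 Redox-cycling detection via DTT (250 uM final) oxidation coupled to Amplex Red (25 uM)/HRP (250 mU/mL) in HBSS. 15 min preincubation plus 30 min after DTT, room temperature. Ex/Em 525/598 nm; 4-parameter Hill fit against DMSO and 10 uM DA3003.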
# [5] = qHTS profiling for inhibitors of Plasmodium falciparum proliferation (AID 504749); note: nearly all actives have a fitted effect of over 60% in size; note: potency is the fitted concentration of half-maximal effect; conditions: P. falciparum in erythrocytes, SYBR Green DNA, 72 h
# Summary of the method: (§1)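 SYBR Green fluorescence (ex 485 nm, em 535 nm) reports parasite DNA after 72 h compound exposure of infected red cells at 0.3% parasitemia, 2.5% hematocrit; signal normalized to 0.29 uM artemisinin and vehicle wells.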
# [6] = system: 3D7; test: as above; conditions: P. falciparum in erythrocytes, SYBR Green DNA, 72 h; series mostly up to 28.7 µM
# Summary of the method: as §1
# [7] = Primary fluorescence-based thiol-reactive (MSTI) qHTS assay for identification of artifact compounds. (AID 1845221);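 note: thiol-reactive compounds lower the probe fluorescence signal; nearly all actives have a fitted effect of over 65% in size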
# Summary of the method: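 One-hour, room-temperature, dark incubation of compound with 4 uM MSTI in PBS (pH 7.4, 2% DMSO) precedes a fluorescence read at 525 nm excitation, 598 nm emission; Hill-equation fitting yields concentration-response values.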
# [8] = biological target: Phospholipid hydroperoxide glutathione peroxidase GPX4 (Homo sapiens) (UniProt P36969); test: Primary qHTS Assay for Inhibitors of Recombinant Selenoprotein Glutathione Peroxidase 4 (GPX4) (AID 1845192); note: nearly all actives have a fitted effect of over 65% in size
# Chain of Phospholipid hydroperoxide glutathione peroxidase GPX4 (Homo sapiens) (P36969 whole entry, looked up): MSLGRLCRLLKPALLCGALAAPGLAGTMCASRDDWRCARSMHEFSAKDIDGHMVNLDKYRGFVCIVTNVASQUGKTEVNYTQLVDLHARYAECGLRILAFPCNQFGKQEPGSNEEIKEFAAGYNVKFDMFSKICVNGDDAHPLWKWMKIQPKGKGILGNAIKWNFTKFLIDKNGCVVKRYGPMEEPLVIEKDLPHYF
# Summary of the method: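 Steps: GPX4 plus compound, 30 min RT; add GR/GSH/NADPH master mix; start with cumene hydroperoxide; read 340/450 nm fluorescence at 0 and 15 min. Finals were 200 nM GPX4, 1 mM GSH, 0.5 mM CHP, 0.5 mM NADPH, 100 nM GR.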
# [9] = qHTS drug screen for cell cycle checkpoint inhibitors in PARPi-resistant BRCA-mutant ovarian cancer cell lines. (AID 1963452; calls by dose curve; note: potency is the fitted concentration of half-maximal effect); conditions: PEO1/OlaR viability, CellTiter-Glo luminescence, 96 h; for Z-AUC: stronger effect = lower value
# Summary of the method: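 PEO1, PEO4 and PEO1/OlaR ovarian cancer cells, 600 per well, exposed 96 h at 37C to a dilution series. Viability read by CellTiter-Glo luminescence, normalized to DMSO and empty wells; activity summarized as Z-AUC.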
# [10] = biological target: Cytochrome P450 3A4 (Homo sapiens) (UniProt P08684); test: qHTS for inhibitors of CYP3A4 against the NCATS DSHEA and TCM libraries (AID 1919971);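 note: inhibition lowers luminescence from luciferin made by CYP3A4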
# Chain of Cytochrome P450 3A4 (Homo sapiens) (P08684 whole entry, looked up, canonical isoform): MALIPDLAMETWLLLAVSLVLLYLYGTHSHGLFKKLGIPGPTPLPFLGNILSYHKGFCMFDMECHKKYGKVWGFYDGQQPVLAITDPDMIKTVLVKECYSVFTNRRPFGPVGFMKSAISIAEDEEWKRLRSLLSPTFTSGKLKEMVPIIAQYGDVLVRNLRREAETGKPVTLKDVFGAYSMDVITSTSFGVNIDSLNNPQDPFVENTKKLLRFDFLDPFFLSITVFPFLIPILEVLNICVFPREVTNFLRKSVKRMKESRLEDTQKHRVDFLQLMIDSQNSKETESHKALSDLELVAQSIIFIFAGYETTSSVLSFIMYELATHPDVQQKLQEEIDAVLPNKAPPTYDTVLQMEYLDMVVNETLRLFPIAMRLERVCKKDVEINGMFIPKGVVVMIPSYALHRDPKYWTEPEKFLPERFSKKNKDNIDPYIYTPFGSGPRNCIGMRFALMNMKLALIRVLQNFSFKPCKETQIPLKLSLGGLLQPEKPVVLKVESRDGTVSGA
# Summary of the method: (§2)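 Isoform-specific enzyme and substrate levels; enzyme-free wells as background. Reaction: 1x NADPH regenerating system, 30-45 min, room temperature, shielded from light; luminescent detection reagent added, 30 min.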
# [11] = biological target: Cytochrome P450 2D6 (Homo sapiens) (UniProt P10635); test: qHTS for inhibitors of CYP2D6 against the NCATS DSHEA and TCM libraries (AID 1919972)
# Chain of Cytochrome P450 2D6 (Homo sapiens) (P10635 whole entry, looked up): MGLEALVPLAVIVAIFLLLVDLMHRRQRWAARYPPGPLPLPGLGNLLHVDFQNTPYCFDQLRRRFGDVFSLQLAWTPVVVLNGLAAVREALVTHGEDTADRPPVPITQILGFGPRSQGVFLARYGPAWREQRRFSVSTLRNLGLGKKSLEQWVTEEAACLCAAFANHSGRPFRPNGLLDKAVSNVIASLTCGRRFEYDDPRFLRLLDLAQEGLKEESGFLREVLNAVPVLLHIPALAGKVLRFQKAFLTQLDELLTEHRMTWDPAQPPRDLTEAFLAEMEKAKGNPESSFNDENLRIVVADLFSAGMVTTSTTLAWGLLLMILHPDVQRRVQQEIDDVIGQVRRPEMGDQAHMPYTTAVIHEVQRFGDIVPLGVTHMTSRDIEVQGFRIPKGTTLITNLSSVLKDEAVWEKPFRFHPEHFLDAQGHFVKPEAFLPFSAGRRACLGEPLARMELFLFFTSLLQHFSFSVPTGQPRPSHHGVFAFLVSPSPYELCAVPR
# Summary of the method: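 qHTS, concentration–response format with most substances from 19.5 nM. CYP2D6 + pro-luciferin substrate, 15 min with compound, then 1x NADPH regen, 30–45 min RT dark. Glo detection 30 min, luminescence. Quinidine control.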
# [12] = biological target: Cytochrome P450 2C9 (Homo sapiens) (UniProt P11712); test: qHTS for inhibitors of CYP2C9 against the NCATS DSHEA and TCM libraries (AID 1919973);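 note: luminogenic pro-luciferin CYP2C9 substrate turned into luciferin with NADPH regeneration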
# Chain of Cytochrome P450 2C9 (Homo sapiens) (P11712 whole entry, looked up): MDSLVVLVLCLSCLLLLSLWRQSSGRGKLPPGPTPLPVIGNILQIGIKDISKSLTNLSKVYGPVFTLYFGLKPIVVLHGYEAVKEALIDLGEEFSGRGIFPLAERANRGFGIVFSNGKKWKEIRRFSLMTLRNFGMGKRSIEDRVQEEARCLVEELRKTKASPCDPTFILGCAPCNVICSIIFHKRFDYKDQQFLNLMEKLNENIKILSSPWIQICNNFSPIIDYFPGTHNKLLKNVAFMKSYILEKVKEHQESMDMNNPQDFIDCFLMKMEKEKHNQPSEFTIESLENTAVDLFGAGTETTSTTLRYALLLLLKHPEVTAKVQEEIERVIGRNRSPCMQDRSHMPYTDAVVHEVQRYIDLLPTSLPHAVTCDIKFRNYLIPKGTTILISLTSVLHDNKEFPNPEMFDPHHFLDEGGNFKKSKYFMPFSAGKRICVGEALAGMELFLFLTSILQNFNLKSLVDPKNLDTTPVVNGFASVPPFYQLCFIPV
# Summary of the method: as §2
# [13] = biological target: Cytochrome P450 2C19 (Homo sapiens) (UniProt P33261); test: qHTS for inhibitors of CYP2C19 against the NCATS DSHEA and TCM libraries (AID 1919974);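 note: luminescence from luciferin released by CYP2C19 oxidation of a pro-luciferin substrate; potency is the fitted concentration of half-maximal effect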
# Chain of Cytochrome P450 2C19 (Homo sapiens) (P33261 whole entry, looked up): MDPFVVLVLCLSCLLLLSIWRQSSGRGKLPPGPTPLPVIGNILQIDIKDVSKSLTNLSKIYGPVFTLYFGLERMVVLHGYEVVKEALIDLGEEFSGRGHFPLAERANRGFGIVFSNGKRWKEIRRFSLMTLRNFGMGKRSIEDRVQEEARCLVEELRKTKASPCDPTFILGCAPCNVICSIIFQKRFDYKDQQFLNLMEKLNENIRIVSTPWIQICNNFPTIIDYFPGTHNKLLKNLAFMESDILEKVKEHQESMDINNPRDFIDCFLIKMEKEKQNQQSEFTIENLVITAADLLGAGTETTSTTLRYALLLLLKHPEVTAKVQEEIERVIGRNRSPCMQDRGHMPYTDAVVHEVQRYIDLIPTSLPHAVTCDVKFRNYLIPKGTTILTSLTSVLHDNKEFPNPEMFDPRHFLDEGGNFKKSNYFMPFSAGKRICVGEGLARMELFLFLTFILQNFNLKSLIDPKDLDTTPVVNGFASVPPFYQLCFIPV
# Summary of the method: as §2
# [14] = KB-3-1 P-gp reporter qHTS against the NCATS DSHEA and TCM libraries (AID 1919975)
# Summary of the method: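 Parental KB-3-1 human cervical adenocarcinoma cells (500 cells/well, DMEM + 10% FBS) were treated with substances for ~72 h at 37C; viability was read by CellTiter-Glo luminescence.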
# [15] = qHTS Counterscreen for compound interference against the NCATS DSHEA and TCM libraries (AID 1919978); conditions: firefly luciferase detection reagent interference, luminescence
# Summary of the method: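 D-luciferin (1 uM final) or 100 mM potassium phosphate buffer alone was preincubated 15 min at RT with compounds (19.5 nM to 39.8 uM final). Luciferin detection reagent was then added and luminescence read after 30 min at RT.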
# [16] = Dual reporter qHTS for agonist of Pregnane X Receptor (hPXR) against the NCATS DSHEA and TCM libraries: Fluorescence readout (AID 1920058)
# Summary of the method: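 In this qHTS counter-read, reporter-bearing HepG2 cells in charcoal-stripped serum received substances for approximately 24 h before viability was assessed fluorometrically with CellTiter-Fluor.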
# [17] = biological target: Nuclear receptor subfamily 1 group I member 2 (Homo sapiens) (UniProt O75469); test: Dual reporter qHTS for agonist of Pregnane X Receptor (hPXR) against the NCATS DSHEA and TCM libraries: Luminescence readout (AID 1920059)
# Chain of Nuclear receptor subfamily 1 group I member 2 (Homo sapiens) (O75469 whole entry, looked up): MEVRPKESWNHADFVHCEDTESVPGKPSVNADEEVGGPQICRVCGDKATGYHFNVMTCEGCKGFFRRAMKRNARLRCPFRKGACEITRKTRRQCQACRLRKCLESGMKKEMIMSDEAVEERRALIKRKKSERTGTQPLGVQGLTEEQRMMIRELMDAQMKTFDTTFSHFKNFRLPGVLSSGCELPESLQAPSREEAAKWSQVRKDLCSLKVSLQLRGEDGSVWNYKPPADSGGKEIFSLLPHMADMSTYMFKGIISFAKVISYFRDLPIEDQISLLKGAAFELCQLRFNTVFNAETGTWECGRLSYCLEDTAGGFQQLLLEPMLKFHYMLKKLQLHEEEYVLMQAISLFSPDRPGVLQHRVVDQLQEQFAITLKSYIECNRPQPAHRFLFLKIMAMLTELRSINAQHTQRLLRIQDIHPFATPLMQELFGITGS
# Summary of the method: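 hPXR-Luc HepG2 cells, 2000/well in 5% charcoal-stripped FBS medium, attached 5 h, then exposed 24 h at 37C to compounds. Viability by CellTiter-Fluor, then luciferase luminescence with ONE-Glo.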
# [18] = Dual reporter qHTS for antagonist of Pregnane X Receptor (hPXR) against the NCATS DSHEA and TCM libraries: Fluorescence Readout (AID 1920061)
# Summary of the method: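 Rifampicin-stimulated (2 uM final) hPXR-luciferase HepG2 cells were treated for 24 h with DSNP/TCM substances. Viability came from CellTiter-Fluor fluorescence, reporter activity from ONE-Glo luminescence.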
# [19] = at 12.8 µM (top of the series), parasite line A
# [20] = at 12.8 µM (top of the series), parasite line B
# [21] = at 28.7 µM (top of the series), parasite line A
# [22] = at 28.7 µM (top of the series), parasite line B
smiles,measurement,setting,value
CN1CCN(C(c2ccccc2)c2ccccc2)CC1,Potency,[1],inactive
same,outcome,[2],inactive
same,Potency,[3],inactive
same,outcome,[4],inactive
same,"activity, negative = inhibition",[5]; [19],3.5% (inactive)
same,"activity, negative = inhibition",[5]; [20],-5.02% (inactive)
same,Potency,[6],inactive
C#C[C@]1(O)CC[C@H]2[C@@H]3CCc4cc(OC5CCCC5)ccc4[C@H]3CC[C@@]21C,Potency,[1],inactive
same,"activity, negative = inhibition",[5]; [21],-10.1% (inactive)
same,"activity, negative = inhibition",[5]; [22],-11.7% (inactive)
same,Potency,[6],inactive
COc1ccc(CN2CCN(C(c3ccc(F)cc3)c3ccc(F)cc3)CC2)c(OC)c1OC,Potency,[1],inactive
same,outcome,[2],inactive
same,Potency,[7],inactive
same,Potency,[3],inactive
same,outcome,[4],inactive
same,Potency,[5]; parasite line A,8.91 µM (active)
same,Potency,[5]; parasite line B,8.91 µM (active)
same,Potency,[6],7.94 µM (active)
COc1cccc(OC)c1C(=O)N[C@@H]1C(=O)N2[C@@H]1SC(C)(C)[C@@H]2C(=O)O,Potency,[8],inactive
same,outcome,[2],inactive
same,Potency,[7],inactive
same,Potency,[3],inactive
O=C(O)c1cc2cc(Cc3cccnc3)ccc2o1,Potency,[1],inactive
same,"activity, negative = inhibition",[5]; [21],9.24% (inactive)
same,"activity, negative = inhibition",[5]; [22],5.6% (inactive)
same,Potency,[6],inactive
CCN(CC)C(=O)N1CCN(C)CC1,Potency,[1],inactive
same,"activity, negative = inhibition",[5]; [19],5.24% (inactive)
same,"activity, negative = inhibition",[5]; [20],18.6% (inactive)
same,Potency,[6],inactive
CC[C@@H](CO)NCCN[C@@H](CC)CO,Potency,[8],inactive
CC(=O)OCC(=O)[C@@]12OC(C)(C)O[C@@H]1C[C@H]1[C@@H]3C[C@H](F)C4=CC(=O)C=C[C@]4(C)[C@@]3(F)[C@@H](O)C[C@@]12C,Potency,[1],inactive
same,Z-AUC,[9],-0.667 (inactive)
same,Z-AUC,[9]; measured here: PEO1 parental Z-AUC,0.136
same,Z-AUC,[9]; measured here: PEO4 Z-AUC,-0.783
C[C@]12CCC(=O)C=C1CC[C@H]1[C@@H]3CC[C@](O)(C(=O)CO)[C@@]3(C)C[C@H](O)[C@@]12F,Potency,[1],inactive
same,"activity, negative = inhibition",[5]; [21],4.53% (inactive)
same,"activity, negative = inhibition",[5]; [22],9.81% (inactive)
same,Potency,[6],inactive
OC[C@H]1O[C@@H](n2cnc3c(=S)nc[nH]c32)[C@H](O)[C@@H]1O,Potency,[8],inactive
NC(=NCCCCCCN=C(N)/N=C(\N)Nc1ccc(Cl)cc1)/N=C(\N)Nc1ccc(Cl)cc1,Potency,[3],inactive
Nc1ccn([C@@H]2O[C@H](CO)[C@@H](O)C2(F)F)c(=O)n1,Potency,[3],inactive
same,Potency,[9],0.0078 µM (active)
Nc1nc2ncc(CNc3ccc(C(=O)N[C@@H](CCC(=O)O)C(=O)O)cc3)nc2c(=O)[nH]1,outcome,[10],inactive
same,outcome,[11],inactive
same,outcome,[12],inactive
same,Potency,[13],3.55 µM (active)
same,outcome,[14],inactive
same,max response,[15],-4.69% (inactive)
same,outcome,[16],inactive
same,outcome,[17],inactive
same,outcome,[18],inactive
CCN1CCC[C@H]1CNC(=O)c1c(OC)ccc(Br)c1OC,"activity, negative = inhibition",[5]; [21],12.1% (inactive)
same,"activity, negative = inhibition",[5]; [22],10% (inactive)
same,Potency,[6],inactive
O=C(CCN1CCC(c2ccccc2)C1)c1ccc2c(c1)OCCO2 (configuration not stated),"activity, negative = inhibition",[5]; [21],10.2% (inactive)
same,"activity, negative = inhibition",[5]; [22],1.82% (inactive)
same,Potency,[6],inactive
CC(C)(Oc1ccc(Cl)cc1)C(=O)O,"activity, negative = inhibition",[5]; [21],5.47% (inactive)
same,"activity, negative = inhibition",[5]; [22],14.8% (inactive)
same,Potency,[6],inactive
CN=C(NC#N)NCCSCc1csc(N=C(N)N)n1,"activity, negative = inhibition",[5]; [21],2.51% (inactive)
same,"activity, negative = inhibition",[5]; [22],-0.371% (inactive)
same,Potency,[6],inactive
CCCCN1CCCC1C(=O)Nc1c(C)cc(C)cc1C (configuration not stated),"activity, negative = inhibition",[5]; [21],-15.8% (inactive)
same,"activity, negative = inhibition",[5]; [22],-3.59% (inactive)
same,Potency,[6],inactive
CCCCCCCCCCOCC(O)CN (configuration not stated),"activity, negative = inhibition",[5]; [21],-16.8% (inactive)
same,Potency,[6],inactive
CCCCCCCCCCCCCCCC[N+](C)(C)CC,Potency,[5]; parasite line A,3.98 µM (active)
same,Potency,[5]; parasite line B,5.01 µM (active)
same,Potency,[6],3.55 µM (active)
CC(Cc1cccc(C(F)(F)F)c1)NCCOC(=O)c1ccccc1 (configuration not stated),"activity, negative = inhibition",[5]; [21],15.8% (inactive)
same,"activity, negative = inhibition",[5]; [22],6.99% (inactive)
same,Potency,[6],inactive
COCc1c(C(C)C)nc(C(C)C)c(/C=C/[C@@H](O)C[C@@H](O)CC(=O)O)c1-c1ccc(F)cc1,"activity, negative = inhibition",[5]; [21],-9.49% (inactive)
same,"activity, negative = inhibition",[5]; [22],-12.9% (inactive)
same,Potency,[6],inactive
COc1ccc(/C=C/C(=O)c2ccc(OC)cc2OC)cc1,Potency,[5]; parasite line A,3.16 µM (active)
same,Potency,[5]; parasite line B,8.91 µM (active)
same,Potency,[6],10 µM (active)
